# Over roughly 33,000 sequences, “E-score (-0.5 to 0.5)” has its median near -0.012; the highest 2% begin near 0.27. Only a selection was taken, and the highest values are over-represented in it overall.
# Target: T1, Vhr1 (UniProt P40522)
# T1 sequence: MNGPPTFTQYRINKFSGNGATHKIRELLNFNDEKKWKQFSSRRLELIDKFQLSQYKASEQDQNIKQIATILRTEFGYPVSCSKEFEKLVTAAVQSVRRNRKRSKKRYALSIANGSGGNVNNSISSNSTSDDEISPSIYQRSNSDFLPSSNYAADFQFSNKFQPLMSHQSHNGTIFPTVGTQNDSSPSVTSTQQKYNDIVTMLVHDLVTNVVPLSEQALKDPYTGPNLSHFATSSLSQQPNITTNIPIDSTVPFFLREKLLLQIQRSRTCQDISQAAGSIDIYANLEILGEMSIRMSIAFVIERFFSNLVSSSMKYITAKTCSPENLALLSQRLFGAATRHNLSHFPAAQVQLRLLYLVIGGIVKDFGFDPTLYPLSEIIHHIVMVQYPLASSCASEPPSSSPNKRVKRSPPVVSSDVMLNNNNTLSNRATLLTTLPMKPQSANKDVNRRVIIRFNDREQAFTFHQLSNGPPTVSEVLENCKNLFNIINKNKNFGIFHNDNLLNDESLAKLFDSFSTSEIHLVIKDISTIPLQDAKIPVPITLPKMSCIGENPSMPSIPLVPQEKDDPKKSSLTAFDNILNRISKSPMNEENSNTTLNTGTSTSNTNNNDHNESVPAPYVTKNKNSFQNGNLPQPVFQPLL
# Experiment: PBM E-score (8-mer binding enrichment) (E-score (-0.5 to 0.5)); higher = stronger / more preferred TF binding
# Details: protein concentration: 200 nM; construct: GST-full length
# Description: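 Universal 'all 10-mer' protein binding microarrays (Agilent AMADID 015681) probed with GST-tagged S. cerevisiae TFs (full-length or DBD) made by in vitro transcription/translation (PURExpress), about 100-200 nM. Bound TF was detected with fluorescent anti-GST. Each ungapped 8-mer (which stands for itself and its reverse complement) is scored by the PBM enrichment score (E-score), a modified Wilcoxon-Mann-Whitney statistic from -0.5 to +0.5, computed with the Universal PBM Analysis Suite. Scale: above 0.35 generally sequence-specific binding.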
row,Sequence,PBM E-score
1,CGGATCCA,0.298
2,CATCACCC,0.103
3,AAGATTCG,0.0242
4,GCATTGAA,-0.0212
5,AGCCCTAC,-0.108
6,AAGAGTCT,0.00073
7,AAATGAAT,-0.0848
8,CACGAATC,0.288
9,GACTCAAC,0.42
10,AAGTCAAC,-0.00442
11,CATGTAGA,0.00603
12,AAACTGGG,-0.192
13,CCAGAGCG,-0.145
14,AATTCACG,-0.0883
15,ACTCCGAA,0.116
16,CTCAATCA,0.33
17,AGGTCATA,0.0299
18,CGAGTCTC,0.0296
19,ATTACTCG,0.198
20,CTCCCCCC,-0.0954
21,ACCCCAAG,-0.0964
22,ATTCTTAC,-0.00122

row,Sequence,PBM E-score
1,AGGGTGGC,0.173
2,ATTCGGCG,-0.00502
3,CGATTCCA,0.0812
4,ATTGATTC,0.171
5,GTAGCATA,0.079
6,CACCCGCG,0.218
7,GCGATTGA,-0.121
8,CGATTCAG,0.12
9,GGGGGTGA,0.132
10,CGTCACAA,-0.0394
11,ATACTACG,-0.0642
12,AACACACA,0.33
13,TACGATGA,0.11
14,GCTCACAC,0.148
15,AACCGCCC,0.0139
16,CGTCAGGA,-0.0893
17,GAGTCGGC,0.411
18,CCGTTTAG,-0.0628
19,TAAGCCGA,-0.13
20,GCCTGCGA,-0.00738
21,CCGAGTCA,0.451
22,CCCGAGTC,0.387

row,Sequence,PBM E-score
1,ACTCAGTA,0.281
2,AGTCACCA,0.426
3,AAAATCTT,-0.316
4,ATGGTAGG,0.104
5,AATCATGA,0.331
6,GGACGCTA,-0.324
7,GAGACTCC,0.286
8,ACCCATGA,0.287
9,AAGATTTG,-0.09
10,CCGGACTA,0.108
11,CTAGAAAC,-0.252
12,AATGATTC,0.406
13,ACTCAACA,0.289
14,AATCTAGC,-0.218
15,AGCCATTC,-0.00524
16,TAGAAGGA,-0.332
17,CTCACCCA,0.342
18,CAGTCCGA,0.126
19,CCTAAGCA,-0.108
20,CGCGACTA,0.391
21,TAGGAGCA,-0.0685
22,CACTGATA,0.0775

row,Sequence,PBM E-score
1,AGATGGGG,-0.00259
2,TGCTCAAA,-0.193
3,AAGCTGCA,-0.00033
4,GCTCCGAC,0.0683
5,GAGCGACC,-0.162
6,TGGTCTAA,-0.0689
7,CCGACTTC,-0.223
8,AGTAGTCG,0.292
9,ATTCATCC,0.0498
10,ATCACTGA,0.136
11,AGACTACT,0.216
12,ATACTGTC,0.137
13,AGTGCACA,0.0902
14,ACATGAGT,0.279
15,CCTCAGTC,0.0647
16,GAGTCCGC,0.224
17,CGGAACCG,0.0495
18,GATACACC,0.197
19,ATTACTGC,0.206
20,CTTGTAAA,-0.0609
21,ATAATACC,0.212
22,ACCGATTC,-0.0343

row,Sequence,PBM E-score
1,AAGCACTA,-0.0763
2,CGAATAAG,0.0236
3,CCCATGAG,0.227
4,GATACTGA,0.159
5,GATATCGA,-0.0237
6,CCTCTCGA,-0.142
7,GCACCGCA,0.0151
8,CCCAATCG,-0.00353
9,CGTCGCGC,0.0614
10,ACGACTTG,-0.0454
11,ATACTCAT,0.277
12,CTGACTGA,0.13
13,AGAGAAGA,-0.148
14,CCCCCTCG,-0.242
15,CGTCATAA,0.016
16,GTCACAGA,0.157
17,ATGGTTCC,0.318
18,TAGGTTGA,0.0773
19,AAGACTCT,0.209
20,AGTCTGAC,0.148
21,TCCATGAA,0.123
